Inconclusive results are not listed. The source made the active and inactive calls. Unless noted, the call rests on the fitted dose curve; in most records, active means well fitted curve in the direction sought with a large enough effect in the repeat runs; inconclusive means weak or mixed curves; inactive means no such curve, though single readings can be large; an effect the other way counts as inactive or inconclusive.
Experiments:
[1] = target: Thyrotropin receptor (Homo sapiens) (UniProt P16473); test: qHTS assay to identify small molecule agonists of the thyroid stimulating hormone receptor (TSHR) signaling pathway (AID 1224843; calls by dose curve; further: nearly all actives have a fitted effect of over 45% in size)
Sequence of Thyrotropin receptor (Homo sapiens) (P16473 whole entry, looked up): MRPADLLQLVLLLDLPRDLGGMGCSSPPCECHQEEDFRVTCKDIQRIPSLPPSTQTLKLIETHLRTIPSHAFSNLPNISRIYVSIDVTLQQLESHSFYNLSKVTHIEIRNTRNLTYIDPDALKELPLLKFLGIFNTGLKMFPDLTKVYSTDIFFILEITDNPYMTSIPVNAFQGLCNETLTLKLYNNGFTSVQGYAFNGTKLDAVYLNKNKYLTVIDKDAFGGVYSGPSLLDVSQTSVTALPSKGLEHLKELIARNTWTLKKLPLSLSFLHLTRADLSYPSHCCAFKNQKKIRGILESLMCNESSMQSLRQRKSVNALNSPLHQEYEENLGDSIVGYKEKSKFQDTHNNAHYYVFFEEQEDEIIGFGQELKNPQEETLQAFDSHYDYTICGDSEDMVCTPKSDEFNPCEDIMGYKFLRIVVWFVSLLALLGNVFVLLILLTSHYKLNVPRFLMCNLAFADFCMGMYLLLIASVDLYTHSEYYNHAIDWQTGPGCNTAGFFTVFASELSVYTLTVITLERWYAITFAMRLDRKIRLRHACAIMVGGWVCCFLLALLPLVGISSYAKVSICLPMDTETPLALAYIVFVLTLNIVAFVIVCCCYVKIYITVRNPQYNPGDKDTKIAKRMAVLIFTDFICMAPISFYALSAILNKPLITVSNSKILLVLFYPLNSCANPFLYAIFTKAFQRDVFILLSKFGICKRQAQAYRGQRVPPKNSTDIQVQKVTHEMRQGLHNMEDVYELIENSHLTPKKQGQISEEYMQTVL
Procedure, shortened: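 Using 15 concentrations per compound in triplicate, cAMP production was monitored in TSHR-HEK293 cells after 30 min compound incubation at RT; HTRF reagents followed, with fluorescence intensity recorded after 1 h.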

[2] = qHTS assay to identify small molecule agonists of the hypoxia (HIF-1) signaling pathway - cell viability counter screen (AID 1224844; calls by dose curve; further: nearly all actives have a fitted effect of over 50% in size)
Procedure, shortened: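 CellTiter-Glo luminescence read-out, 30 min RT, taken in the same wells as the beta-lactamase HRE reporter assay; HRE-bla ME-180 cells, 0.5% dialyzed FBS, 17 hr compound treatment at 37C, 5% CO2.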

[3] = qHTS assay to identify small molecule agonists of H2AX (AID 1224845; active means well fitted activation curve with a large enough effect in the signal ratio in the repeat runs, not every such curve was filed as active; the % refers to the signal ratio; further: potency means the concentration at half of the fitted maximal effect)
Procedure, shortened: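 Wild-type CHO-K1 cells plated overnight, then exposed 3 hr at 37C to compounds at 15 concentrations (0.76% DMSO). Lysed, then HTRF anti-pH2AX(S139)-cryptate/anti-H2AX-d2 detection after 24 hr at room temperature; emissions 665 and 620 nm.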

[4] = qHTS assay to identify small molecule agonists of the hypoxia (HIF-1) signaling pathway (AID 1224846; active means well fitted activation curve with a large enough effect in the signal ratio in the repeat runs, not every such curve was filed as active; the % refers to the signal ratio)
Procedure, shortened: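 Beta-lactamase FRET read-out (CCF4-AM substrate) from ME-180 cells carrying an HRE-driven bla reporter, after 17 hrs compound exposure at 37C/5% CO2. Cells were seeded at 2,000 per well in 0.5% dialyzed FBS medium and preincubated 5 hrs.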

[5] = qHTS assay to identify small molecule agonists of H2AX - cell viability counter screen (AID 1224847; calls by dose curve; further: top concentration of the series differs between compounds; nearly all actives have a fitted effect of over 30% in size)
Procedure, shortened: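 Counter-screen for viability: CellTiter-Glo ATP luminescence read after 3 h compound treatment (15-point titration, 0.76% DMSO final) of CHO-K1 cells at 37C, with 30 min room-temperature reagent incubation.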

[6] = qHTS RealTime-Glo MT Cell Viability Assay in HepG2 cells - 24 hour (AID 1224867); further: nearly all actives have a fitted effect of over 50% in size
Procedure, shortened: (§1)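 Compound treatment began 5 h after plating HepG2 cells (600/well) with NanoLuc luciferase and prosubstrate. Plates stayed at 37 C for 40 h; luminescence was captured at six time points, 0 h through 40 h.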

[7] = qHTS RealTime-Glo MT Cell Viability Assay in HEK293 cells - 32 hour (AID 1224868); further: top concentration of the series differs between compounds; nearly all actives have a fitted effect of over 50% in size
Procedure, shortened: (§2)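 Quantitative high-throughput screen of the Tox21 10K library in HEK293: cells and RealTime-Glo reagents plated together, compound added at 5 h, luminescence monitored through 40 h at 37 C.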

[8] = A CellTox Green Cytotoxicity Assay to monitor cytotoxicity in HEK293 cells - 0 hour (AID 1224869); further: nearly all actives have a fitted effect of over 50% in size
Procedure, shortened: (§3)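 Read-out: fluorescence of a cell-impermeant cyanine dye staining DNA of dead cells, proportional to cytotoxicity. HEK293, 600 cells/well with reagent, compound (23 nL DMSO) added after 5 h; reads at 0, 8, 16, 24, 32, 40 h.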

[9] = qHTS RealTime-Glo MT Cell Viability Assay in HepG2 cells - 40 hour (AID 1224870); further: nearly all actives have a fitted effect of over 50% in size
Procedure, shortened: (§4)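 HepG2 cells mixed with RealTime-Glo MT reagents (NanoLuc plus cell-permeant prosubstrate) were seeded at 600 cells/well, incubated 5 h at 37 C/5% CO2, then pinned with compounds in DMSO; nonlytic luminescence tracked viability during 40 h treatment.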

[10] = qHTS RealTime-Glo MT Cell Viability Assay in HEK293 cells - 16 hour (AID 1224872)
Procedure, shortened: as §2

[11] = qHTS RealTime-Glo MT Cell Viability Assay in HepG2 cells - 8 hour (AID 1224873); further: nearly all actives have a fitted effect of over 55% in size
Procedure, shortened: as §4

[12] = qHTS RealTime-Glo MT Cell Viability Assay in HEK293 cells - 40 hour (AID 1224874); settings: RealTime-Glo luminescence; max response: active compounds read low; further: nearly all actives have a fitted effect of over 50% in size
Procedure, shortened: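 Luminescence readout at each listed time point; HEK293, 600 cells/well, RealTime-Glo MT reagent added with cells; compounds pinned (23 nL in DMSO) after 5 h at 37 C; continuous culture at 37 C.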

[13] = A CellTox Green Cytotoxicity Assay to monitor cytotoxicity in HEK293 cells - 24 hour (AID 1224875); further: nearly all actives have a fitted effect of over 45% in size; further: potency means the concentration at half of the fitted maximal effect; on activity change: series mostly up to about 77 µM
Procedure, shortened: as §3

[14] = qHTS RealTime-Glo MT Cell Viability Assay in HepG2 cells - 32 hour (AID 1224877); further: nearly all actives have a fitted effect of over 55% in size
Procedure, shortened: as §1

[15] = A CellTox Green Cytotoxicity Assay to monitor cytotoxicity in HepG2 cells - 40 hour (AID 1224879); further: nearly all actives have a fitted effect of over 40% in size
Procedure, shortened: (§5)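 HepG2, 600 cells/well premixed w/ CellTox Green; 5 h settle, 37 C/5% CO2; pintool cpd add (DMSO); 37 C, 40 h; fluorescence read at 0, 8, 16, 24, 32, 40 h.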

[16] = A CellTox Green Cytotoxicity Assay to monitor cytotoxicity in HEK293 cells - 40 hour (AID 1224871); further: nearly all actives have a fitted effect of over 45% in size; further: potency means the concentration at half of the fitted maximal effect
Procedure, shortened: as §3

[17] = A CellTox Green Cytotoxicity Assay to monitor cytotoxicity in HepG2 cells - 24 hour (AID 1224878); further: nearly all actives have a fitted effect of over 45% in size
Procedure, shortened: as §5

[18] = A CellTox Green Cytotoxicity Assay to monitor cytotoxicity in HepG2 cells - 16 hour (AID 1224876); further: nearly all actives have a fitted effect of over 45% in size; further: potency means the concentration at half of the fitted maximal effect
Procedure, shortened: as §5
On the % scale 0 is the no-effect control and ±100 the full control effect.

Cc1cn([C@H]2C[C@H](F)[C@@H](CO)O2)c(=O)[nH]c1=O
inactive: Potency [1] | Potency [2] | outcome [4] | Potency [5] | Potency [6] | Potency [7] | Potency [8] | Potency [9] | Potency [10] | Potency [11] | max response [12] 16.7% | Potency [13] | Potency [14] | Potency [15]
active: Potency [3] 0.0438 µM

c1ccc2sc(SSc3nc4ccccc4s3)nc2c1
inactive: activation [1] -4.06% [at 19 µM] | activity change, negative = cytotoxicity [2] -3.54% [at 15.8 µM] | activation (H2AX phosphorylation) [3] 0.89% [at 31.6 µM] | activation [4] 0.936% [at 15.8 µM] | activity change, negative = cytotoxicity [5] 3.41% [at 31.6 µM] | activity change, negative = cytotoxicity [6] 4.65% [at 15.8 µM] | activity change, negative = cytotoxic [7] 12.7% [at 15.8 µM] | cytotoxicity [8] 4.7% [at 15.8 µM] | cytotoxicity increase [16] 14.8% [at 15.8 µM] | activity change, negative = cytotoxicity [10] -1.01% [at 15.8 µM] | viability change, negative = cytotoxic [11] 2.86% [at 15.8 µM] | max response [12] 15.6% | activity change [13] 14.2% [at 15.8 µM, active compounds read high] | activity change, negative = cytotoxic [14] 1.02% [at 15.8 µM] | cytotoxicity [17] 3.43% [at 15.8 µM] | cytotoxicity increase [15] 16.6% [at 15.8 µM]

CCCCCC
inactive: Potency [1] | Potency [2] | Potency [3] | outcome [4] | Potency [5] | Potency [6] | Potency [7] | Potency [9] | Potency [16] | Potency [10] | Potency [11] | max response [12] 0.47% | Potency [13] | Potency [14] | Potency [15]

O=C(NC(Cc1cc(=O)[nH]c2ccccc12)C(=O)O)c1ccc(Cl)cc1 (stereo not given)
inactive: Potency [1] | Potency [2] | Potency [3] | outcome [4] | Potency [5] | Potency [6] | Potency [7] | Potency [9] | Potency [16] | Potency [10] | Potency [11] | max response [12] 3.38% | Potency [13] | Potency [18] | Potency [14] | Potency [17]

CCC(=O)OCc1ccc(OC)cc1
inactive: Potency [1] | Potency [2] | Potency [3] | outcome [4] | Potency [5] | Potency [6] | Potency [7] | Potency [8] | Potency [9] | Potency [10] | Potency [11] | max response [12] 0.878% | Potency [13] | Potency [18] | Potency [14] | Potency [17] | Potency [15]

CC1=CC[C@@]23C[C@@H]1C(C)(C)[C@@H]2CC[C@H]3C
inactive: Potency [1] | Potency [2] | Potency [3] | outcome [4] | Potency [5] | Potency [6] | Potency [7] | Potency [8] | Potency [9] | Potency [10] | Potency [11] | max response [12] 1.49% | Potency [13] | Potency [18] | Potency [14]

O=C(c1ccccc1)C1CCC1
active: Potency [16] 24.5 µM | Potency [13] 24.5 µM | Potency [18] 38.9 µM
inactive: Potency [1] | Potency [2] | Potency [3] | outcome [4] | Potency [5] | Potency [6] | Potency [7] | Potency [9] | Potency [10] | Potency [11] | max response [12] 13.2% | Potency [14]

CCOC(=O)N1CCC(Nc2ccc(Cl)cc2N)CC1
inactive: Potency [1] | Potency [2] | Potency [3] | outcome [4] | Potency [5] | Potency [6] | Potency [7] | Potency [8] | Potency [9] | Potency [16] | Potency [10] | Potency [11] | max response [12] -19% | Potency [13] | Potency [14] | Potency [15]
